The source of these data is PubChem BioAssay AID624330 (Southern Research Specialized Biocontainment Screening …, 2012).

In all, about 340,000 compounds went through this assay and about 2,100 (0.62%) were called active. Only a sample is shown. Potency and affinity values are given separately. Values without a mark were called inactive.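 How the source made its calls: active means first-screen hits whose inhibition reached a set limit at any dose in the follow-up dose series; inconclusive means inhibition above the set first-screen limit but never retested; inactive means the rest.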

The target of the experiment is Rac GTPase-activating protein 1 (Homo sapiens) (UniProt Q9H0H5). Kind of experiment: MgcRacGAP GTPase-activating activity inhibitors, confirmation, biochemical, ADP Hunter fluorescence, primary and confirmatory (AID 624330).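 Further: fluorescence reports GDP produced by GAP-driven GTP hydrolysis.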 Conditions: MgcRacGAP-stimulated Rac1 GTP hydrolysis, at 30 µM, active compounds read high, GST-tagged Rac1 F28L mutant substrate.
Sequence of Rac GTPase-activating protein 1 (Homo sapiens) (Q9H0H5 whole entry, looked up): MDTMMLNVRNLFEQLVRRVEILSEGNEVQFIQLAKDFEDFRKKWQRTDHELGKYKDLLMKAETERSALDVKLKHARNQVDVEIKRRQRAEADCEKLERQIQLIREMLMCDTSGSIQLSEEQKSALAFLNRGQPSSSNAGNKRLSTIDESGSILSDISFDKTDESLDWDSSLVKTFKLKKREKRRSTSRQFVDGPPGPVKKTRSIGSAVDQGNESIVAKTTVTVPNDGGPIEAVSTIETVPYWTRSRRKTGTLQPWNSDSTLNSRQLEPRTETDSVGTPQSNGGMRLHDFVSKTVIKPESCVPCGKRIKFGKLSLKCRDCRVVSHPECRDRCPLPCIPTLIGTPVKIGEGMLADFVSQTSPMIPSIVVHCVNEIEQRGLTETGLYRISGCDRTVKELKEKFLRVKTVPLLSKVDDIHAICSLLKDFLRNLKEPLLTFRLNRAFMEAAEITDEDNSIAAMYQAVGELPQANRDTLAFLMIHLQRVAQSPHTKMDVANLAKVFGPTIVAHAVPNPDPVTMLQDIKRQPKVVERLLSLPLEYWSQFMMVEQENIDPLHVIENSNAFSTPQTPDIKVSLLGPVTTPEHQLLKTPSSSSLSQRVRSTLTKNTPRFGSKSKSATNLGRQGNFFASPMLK
With `Cc1cc(=O)oc2c3c(cc(OCC(=O)NC(Cc4ccc(Cl)cc4)C(=O)O)c12)OC(C)(C)CC3` (stereo not drawn), the inhibition was 6.3%.

Take `O=C(NCc1ccccc1)NC(=O)c1ccncc1`: the inhibition is 8.08%.

For `O=C1NC(=S)NC1Cc1ccc(O)cc1` (stereo not drawn), the inhibition is 7.3%.

With `CCn1ccnc1CN1CCCCC1C(=O)Nc1ccc(Oc2cccnc2)cc1` (stereo not drawn), the inhibition was 10.9%.

Turning to `CC(=O)N1CCN(c2ccc(NC(=O)c3cccc(C)c3)cc2)CC1`, the inhibition was -9.43%.

Regarding `O=C1CC(Nc2ccc(N3CCOCC3)cc2)C(=O)N1CCc1ccccc1` (stereo not drawn), the inhibition is 14.7%.

`O=C(O)c1ccc(NCc2cccs2)cc1`: the inhibition was -0.42%.

Turning to `O=C1CC(Nc2ccccc2)C(=O)N1Cc1ccccc1` (stereo not drawn), the inhibition is 7.76%.

With `Cc1cccc(CNc2ccc(S(=O)(=O)N3CCCCC3)cc2)c1`, the inhibition was 2.94%.

Take `CC(=O)Nc1ccc(NCc2cccs2)cc1`: the inhibition is 31.6%.

Take `CC1CCN(Cc2cc(=O)oc3ccc(C(C)C)cc23)CC1`: the inhibition is 5.26%.

Regarding `O=S(=O)(N/N=C1\CC(c2ccccc2)Oc2ccccc21)c1ccccc1` (stereo not drawn), the inhibition is -7.41%.

With `Fc1ccc(CNC2CCN(Cc3ccccc3)CC2)cc1`, the inhibition was -1.76%.

Consider `COc1ccccc1CNC1CCN(Cc2ccccc2)CC1`, for which the inhibition was -3.78%.

As for `COc1ccc(O)c(/C=N/Nc2nc(C)cc(-c3ccccc3)n2)c1`, the inhibition is 3.11%.

Turning to `Cc1cc(-c2ccccc2)nc(N/N=C/c2ccccc2F)n1`, the inhibition was 2.38%.

Turning to `COc1ccc(/C=N/Nc2nc(C)cc(-c3ccccc3)n2)cc1OC`, the inhibition is 11.1%.

In the case of `Cc1cc(-c2ccccc2)nc(N/N=C/c2cccnc2)n1`, the inhibition was 3.86%.

Regarding `C/C(=N\Nc1nc2ccccc2nc1C)c1ccccc1O`, the inhibition was -0.02%.

Take `Oc1ccc(/C=N/Nc2ccccc2)cc1`: the inhibition was 12.9%.

As for `Cc1cc(-c2ccccc2)nc(N/N=C/c2ccccc2)n1`, the inhibition is 4.11%.

Take `Cc1cc(-c2ccccc2)nc(N/N=C/c2ccc([N+](=O)[O-])cc2)n1`: the inhibition was 6.88%.

Consider `CCOC(=O)CN1C(=O)S/C(=C/c2ccc(C)o2)C1=O`, for which the inhibition is 13.6%.

For the compound `O=C(CN(CC1CCCO1)C(=O)CCC(=O)Nc1nccs1)NCC1CCCO1` (stereo not drawn), the inhibition is -9.34%.

With `O=C1CCc2cc(S(=O)(=O)Nc3cccc(F)c3)cc3c2N1CC3`, the inhibition was 4.84%.

For `O=C(NCC(c1cccs1)N1CCOCC1)c1cc(S(=O)(=O)N2CCOCC2)c(Cl)cc1Cl` (stereo not drawn), the inhibition was 2.31%.

Take `Cc1occc1-c1nnc(SCCCC(=O)c2ccc(F)cc2)n1C`: the inhibition was 14.1%.

In the case of `NNC(=S)NCCc1ccccc1`, the inhibition was 6.19%.

Take `CC(C(=O)Nc1ccccc1)N1CCN(c2ccccn2)CC1` (stereo not drawn): the inhibition was 7.75%.

Consider `CC(C(=O)N1CCc2ccccc21)N1CCN(c2ccccn2)CC1` (stereo not drawn), for which the inhibition is 6.14%.

As to `O=C(CNC(=O)Cc1ccccc1)NCc1cccc(C(F)(F)F)c1`, the inhibition is 1.1%.

For the compound `CCN(Cc1ccncc1)C(=O)c1cccs1`, the inhibition was -1.7%.

Regarding `O=C(CC1CCCC1)N1CCCC(Nc2cccc(F)c2)C1` (stereo not drawn), the inhibition is 7.36%.

Consider `CC1CC(C)CN(C(=O)Cn2c(=O)n(CCCC(=O)NCc3ccco3)c(=O)c3sccc32)C1` (stereo not drawn), for which the inhibition is 9.26%.

For `CCOc1cc2c(cc1OCC)C(c1ccccc1)N(c1ccccc1)C(=O)C2` (stereo not drawn), the inhibition is 1.91%.

As to `CCN(CC)C(=O)CSc1nc2ccccc2c(=O)n1-c1ccccc1OC`, the inhibition was -9.96%.

For the compound `COc1ccccc1-n1c(SCC(=O)N2CCOCC2)nc2ccccc2c1=O`, the inhibition is -0.91%.

As for `CCn1c(/C=C/c2ccc(F)cc2)nc2ccccc2c1=O`, the inhibition was 8.84%.

Consider `CCn1c(/C=C/c2ccccc2)nc2ccccc2c1=O`, for which the inhibition was 10.4%.

Turning to `O=c1c2ccccc2nc(/C=C/c2ccc(O)cc2)n1CCc1ccccc1`, the inhibition was 4.64%.

With `O=c1c2ccccc2nc(N/N=C/c2ccc(O)cc2)n1O`, the inhibition is 18.1%.

For `C=CCn1c(C)nc2ccccc2c1=O`, the inhibition is 2.89%.

`Cn1c(/C=C/c2ccccc2)nc2ccccc2c1=O`: the inhibition was 5.36%.

Regarding `O=C(CSc1nncn1-c1ccccc1)Nc1ccccc1F`, the inhibition was 3.06%.

As for `COc1ccccc1/C=C/C(=O)OCC(=O)N1CCN(S(=O)(=O)c2ccc(C)cc2C)CC1`, the inhibition was 6.05%.

Turning to `CC(OC(=O)c1ccc(Cl)nc1)C(=O)Nc1ccc(S(=O)(=O)N2CCCC2)cc1` (stereo not drawn), the inhibition was 4.67%.

With `C[C@@]12C(=O)N(CC3CC3)CC(=O)N1[C@H](C1CC1)[C@@H]1C(=O)N(c3ccccc3)C(=O)[C@@H]12`, the inhibition is 7.67%.

As to `Cc1cc(C)n2c(SCC(=O)NCc3ccc4c(c3)OCO4)nnc2n1`, the inhibition is 11.5%.

`CSCCC(NC(=O)c1ccccc1Br)C(=O)N1CCN(C/C=C/c2ccccc2)CC1` (stereo not drawn): the inhibition was 9.7%.

As to `COc1ccc(Cl)cc1NS(=O)(=O)N1CCOCC1`, the inhibition is 6.51%.

Regarding `CC1C(=O)NN=C1C(=O)N/N=C\C(Br)=C\c1ccccc1` (stereo not drawn), the inhibition was 20.2%.

As for `COc1cc(OC)c(OC)cc1/C=N/NC(=O)CC1C(=O)NN=C1C` (stereo not drawn), the inhibition was 4.43%.

`CC1C(=O)NN=C1C(=O)N/N=C/c1cccs1` (stereo not drawn): the inhibition was 17.2%.

For the compound `CC1C(=O)NN=C1C(=O)N/N=C/c1ccco1` (stereo not drawn), the inhibition was 14.2%.

Turning to `COc1ccc(OC)c(/C=N/NC(=O)CC2C(=O)NN=C2C)c1` (stereo not drawn), the inhibition was 3.85%.

For `COc1ccc(/C=N\NC(=O)C2=NNC(=O)C2C)cc1` (stereo not drawn), the inhibition is 13.9%.

As to `CCOC(=O)C1C(=O)NC(C(=O)OCC)(C(=O)OCC)C1C(C)CC` (stereo not drawn), the inhibition is 6.57%.

Turning to `CC1CCCC(NC(=O)COC(=O)/C=C/c2ccco2)C1C` (stereo not drawn), the inhibition is 2.8%.

Regarding `CNCCCOc1cccc(OC(C)C)c1`, the inhibition is 16.9%.

With `CCc1ccccc1N(C(=O)c1ccco1)C(C(=O)NC1CCCC1)c1cccnc1` (stereo not drawn), the inhibition is 4.45%.

As to `CN(CC(=O)NCC1CCCO1)S(=O)(=O)c1ccc(Br)cc1` (stereo not drawn), the inhibition was 7.12%.

`C/C(N)=C(/C#N)C(=O)COC(=O)C1CCN(S(=O)(=O)c2cccs2)CC1`: the inhibition is -1.72%.

For the compound `CC(=O)Nc1ccc(C(=O)N2CCc3cc4c(cc3C2C)OCCCO4)cc1` (stereo not drawn), the inhibition is 1.24%.

For the compound `COC(=O)C[C@H]1C[C@@H]2c3cc(NC(=O)Nc4ccc(F)cc4)ccc3O[C@@H]2[C@@H](CO)O1`, the inhibition was 7.07%.

`O=c1ccc(=O)n(-c2ccccc2)[nH]1`: the inhibition was 2.41%.

For `O=c1[nH]n(-c2ccccc2)c(=O)c2ccccc12`, the inhibition is -1.66%.

With `O=C(O)CSCC(=O)Nc1ccc(C(=O)O)cc1`, the inhibition is 7.72%.

Consider `COc1cc(CNCCO)ccc1OCCc1ccccc1`, for which the inhibition is 5.16%.

Regarding `O=C(O)c1ccccc1Nc1ccccc1C(=O)O`, the inhibition was 2%.

`COc1cccc(Nc2ccccc2C(=O)O)c1`: the inhibition is 7.48%.

In the case of `CC(Oc1ccccc1)C(=O)Nc1cccc(F)c1` (stereo not drawn), the inhibition is 3.1%.

`Cc1cc(N)cc(C)c1-c1c(Br)cc(N)cc1Br`: the inhibition was 10.2%.

In the case of `Cc1cc(C)cc(N)c1`, the inhibition was 6.83%.

Take `O=C(CCC(=O)OCc1cccc([N+](=O)[O-])c1)Nc1ccccc1Cl`: the inhibition is 2.82%.

In the case of `COc1ccc(C(=O)NCCc2nnc3ccc(SCC(=O)NCc4ccc(F)cc4)nn23)cc1`, the inhibition was -0.6%.

For `Cc1onc(-c2ccccc2Cl)c1C(=O)NNC(=O)c1nn(C)cc1Cl`, the inhibition was 1.82%.

With `O=C(c1cc(COc2ccc(F)c(F)c2)on1)N1CCN(C/C=C/c2ccccc2)CC1`, the inhibition is -6.39%.

For `Nc1nc(N)c2cc(Sc3cccc(C(F)(F)F)c3)ccc2n1`, the inhibition is 5.58%.

With `Nc1nc(N)c2cc(Sc3ccc(Cl)cc3)ccc2n1`, the inhibition is 11.7%.

With `Cc1nc(Cc2nnc(SCC(=O)N3CCN(c4ccccc4)CC3)o2)cs1`, the inhibition was 5.08%.

As for `Cc1nc(Cc2nnc(SCC(=O)N3CCN(c4ccc(F)cc4)CC3)o2)cs1`, the inhibition is 0.95%.

Regarding `CC(=O)Nc1nc(=S)ss1`, the inhibition was 12.7%.

Consider `CC(C)(C)C(=O)Nc1nc(=S)ss1`, for which the inhibition is 11.6%.
